# Activity calls are given as the source filed them. How the source made its calls: active means hit-call score of the fitted dose curve at least 0.9, where 1 is the maximum; inactive means score below 0.9.
# Read-out: Tumor necrosis factor (Homo sapiens) (UniProt P01375)
# Test: BSK_BT_xTNFa: BioMAP Diversity Plus: BT Assay for Tumor necrosis factor alpha (TNF-alpha) Biomarker Activity (AID 2284230)
# Details: primary human B cells with PBMC
# Procedure, shortened: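 Read-out: Luminex xMAP quantitation of secreted TNF-alpha from a B cell/PBMC co-culture 24 h after compound addition. Signal analysed relative to DMSO vehicle, positive fitting direction.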
# Chain of Tumor necrosis factor (Homo sapiens) (P01375 whole entry, looked up): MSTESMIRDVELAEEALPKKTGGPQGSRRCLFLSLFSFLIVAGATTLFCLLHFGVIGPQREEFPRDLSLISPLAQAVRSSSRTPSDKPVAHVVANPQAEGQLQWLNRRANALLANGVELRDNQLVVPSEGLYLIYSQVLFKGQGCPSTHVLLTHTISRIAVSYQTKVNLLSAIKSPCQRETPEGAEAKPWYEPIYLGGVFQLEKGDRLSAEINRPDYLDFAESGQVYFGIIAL
Compound,outcome,AC50
CC(=O)/C=C/C1=C(C)CCCC1(C)C,inactive,
c1ccc2c(c1)c1cccc3ccc4cccc2c4c31,inactive,
CNC[C@H](O)c1cccc(O)c1,inactive,
CCCCCCCCCC=O,inactive,
CCCCC/C=C/C=C/C=O,,35.7 µM (active)
CC(C)c1ccc(C(C)C)cc1,inactive,
CCc1c(C)cc(N)c(CC)c1N,inactive,
CC(=O)O[C@]1(C(C)=O)CC[C@H]2[C@@H]3C[C@H](C)C4=CC(=O)CC[C@]4(C)[C@H]3CC[C@@]21C,inactive,
C=C[Si](OCC)(OCC)OCC,inactive,
Cc1ccc(O)c(C(C)(C)C)c1,inactive,
CC(C)Oc1ccccc1O,inactive,
CN(CCOc1ccc(CC2SC(=O)NC2=O)cc1)c1ccccn1 (configuration not stated),inactive,
O=C=NC1CCC(CC2CCC(N=C=O)CC2)CC1 (configuration not stated),inactive,
c1ccc2sc(SN(C3CCCCC3)C3CCCCC3)nc2c1,inactive,
O=C(O)C[C@H](O)C[C@H](O)/C=C/c1c(C2CC2)nc2ccccc2c1-c1ccc(F)cc1,,3 µM (active)
Cc1ccc(Nc2ccc(O)c3c2C(=O)c2ccccc2C3=O)cc1,inactive,
COC(=O)c1ccc(C)cc1,inactive,
N#Cc1ccc(CC(=NNC(=O)Nc2ccc(OC(F)(F)F)cc2)c2cccc(C(F)(F)F)c2)cc1,inactive,
O=[N+]([O-])c1cc(C(F)(F)F)ccc1Cl,inactive,
C=C(C)C(=O)O[C@H]1C[C@@H]2CC[C@@]1(C)C2(C)C,inactive,
Nc1cc([N+](=O)[O-])ccc1Cl,inactive,
C#C[C@]1(O)CC[C@H]2[C@@H]3CCC4=Cc5oncc5C[C@]4(C)[C@H]3CC[C@@]21C,,33.7 µM (active)
